From PubChem BioAssay (NCATS)
Results filed as inconclusive are left out. Where a call stands in place of a potency, no number is given. Active and inactive are the calls of the source. The call rests on the fitted dose curve; in most records, active means well fitted inhibition curve with a large enough effect; inconclusive means small, poorly fitted or top-dose-only effect; inactive means no such curve, though single readings can be large or run the other way.

target: Cytochrome P450 3A4 (Homo sapiens) (UniProt P08684); assay: qHTS Assay for Inhibitors and Substrates of Cytochrome P450 3A4 (AID 884); conditions: recombinant CYP3A4, Luciferin-PPXE luminescence; series mostly up to 57.1 µM; further: nearly all actives have a fitted effect of over 50% in size
Summary of the method: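 Luminescent readout of luciferin produced by CYP3A4 (20 nM) dealkylation of Luciferin-PPXE, 25 uM (its KM). NADPH-driven reaction ran 60 min at RT after 10 min compound preincubation; data scaled to 57 uM ketoconazole as 100% inhibition.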
Potency means the concentration at half of the fitted maximal effect.

Cytochrome P450 3A4 (Homo sapiens), sequence (P08684 whole entry, looked up): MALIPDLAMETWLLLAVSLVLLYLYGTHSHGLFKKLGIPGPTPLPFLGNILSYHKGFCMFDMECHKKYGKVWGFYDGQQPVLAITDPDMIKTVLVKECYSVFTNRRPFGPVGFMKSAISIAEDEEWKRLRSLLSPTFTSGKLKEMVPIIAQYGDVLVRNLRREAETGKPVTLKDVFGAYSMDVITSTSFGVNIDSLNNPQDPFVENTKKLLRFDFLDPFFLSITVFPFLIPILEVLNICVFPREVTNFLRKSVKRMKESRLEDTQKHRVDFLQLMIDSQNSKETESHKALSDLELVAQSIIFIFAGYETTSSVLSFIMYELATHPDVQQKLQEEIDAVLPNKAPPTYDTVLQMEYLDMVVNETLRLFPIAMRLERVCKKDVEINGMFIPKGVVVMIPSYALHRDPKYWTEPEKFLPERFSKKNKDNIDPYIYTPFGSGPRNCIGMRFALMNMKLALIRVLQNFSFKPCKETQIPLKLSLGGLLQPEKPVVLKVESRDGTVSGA

SMILES | Potency
COC(=O)[C@@H]1C[C@@]2(O)[C@H](O)[C@H](O)[C@H](O)C[C@H]2N1C/C=C/c1ccccc1 | inactive
COC(=O)C/C=C\[C@@H](C)[C@@H](/C=N\O[C@@H](C)c1cn([C@H](CO)Cc2ccccc2)nn1)OC | 3.98 µM (active)
C[C@@H]1O[C@@H](OC[C@H]2O[C@@H](Oc3c(-c4cccc(O)c4O)oc4cc(O)cc(O)c4c3=O)[C@H](O)[C@@H](O)[C@@H]2O)[C@H](O)[C@H](O)[C@H]1O | inactive
COC(=O)c1ccc(C23CC4(C2)[C@H](CN(CC2CCCCC2)[C@@H]4c2ccccc2)C3c2ccccc2)cc1 (stereo not given in full) | 25.1 µM (active)
COC(=O)NC(c1ccco1)C(C(C)=O)C(=O)OC (stereo not given) | 3.16 µM (active)
CN1C[C@@H]2C(c3ccc(C(F)(F)F)cc3)C3(c4ccccc4)CC2(C3)[C@H]1c1ccccc1 (stereo not given in full) | inactive
CN(C)c1ccc(CNC(=O)[C@@]2(C)C=C[C@@H](Cc3ccccc3)N2C)cc1 | inactive
COC(=O)[C@@H]1C[C@@]2(O)[C@@H](O)[C@@H](O)[C@@H](O)C[C@H]2N1CC1CC1 | inactive
CC(C)Cn1c(N)c(C(=O)COC(=O)c2cc(-c3ccccc3)nc3ccccc23)c(=O)n(C)c1=O | inactive
NC(=O)NCC1CC1 | inactive
O=C(N[C@@H](Cc1ccccc1)C(=O)O)c1ccccc1 | inactive
C#CC(C)OC(=O)C(C)NC(=O)c1ccccc1 (stereo not given) | inactive
CN(C)/C=N/c1cc(=O)[nH]c(=O)n1CC1CC1 | inactive
N#Cc1ccc(C23CC4(C2)[C@H](CN(Cc2ccc(-c5ccccc5)cc2)[C@@H]4c2ccccc2)C3c2ccc(Cl)nc2)cc1 (stereo not given in full) | inactive
O=C(O)c1cc(C2CC2)nc2ccccc12 | inactive
COC(=O)[C@@H]1C[C@@]2(O)[C@@H](O)[C@@H](O)[C@@H](O)C[C@H]2N1C/C=C/c1ccccc1 | inactive
COC(=O)c1cccc(C23CC4(C2)[C@H](CN(Cc2ccc(-c5ccccc5)cc2)[C@@H]4c2ccccc2)C3c2ccc(Cl)nc2)c1 (stereo not given in full) | inactive
CCCCCCCCCCCCCCCC(=O)NCCc1ccc(O)c(O)c1 | inactive
CCC1=C2CC[C@H]3C(=O)NC(=O)[C@H]3[C@H]2[C@@]2(C)C(=NCC(=O)OC)OC(=O)N2C1=O | inactive
COc1cc(/C=C/C(=O)N2CCCCC2=O)cc(OC)c1OC | inactive

SMILES | Potency
CC1=C(C(=O)OCc2ccccc2)C(C2CC2)NC(=O)N1CCCCCC(=O)O (stereo not given) | inactive
Cn1c(=O)c(C(=O)COC(=O)c2cc(C3CC3)nc3ccccc23)c(N)n(Cc2ccccc2)c1=O | inactive
O=C(O)/C=C/c1cccc(B(O)O)c1 | inactive
COC(=O)CC1Oc2cc3oc4c5ccccc5oc(=O)c4c3cc2O1 (stereo not given) | inactive
C[C@H]1C2=C3C(C[C@H]4C(=O)N(c5ccccc5)C(=O)[C@H]4[C@H]3[C@@]3(Cc4ccccc4)C(=NCCc4c[nH]c5ccccc45)OC(=O)N3C2=O)[C@H]2C(=O)N(c3ccccc3)C(=O)[C@H]21 (stereo not given in full) | 2.51 µM (active)
O=C(O)c1ccc(B(O)O)cc1 | inactive
Cn1c(=O)c(C(=O)COC(=O)c2cc(-c3ccccc3)nc3ccccc23)c(N)n(Cc2ccccc2)c1=O | inactive
CCC1=C2CC[C@H]3C(=O)N(C)C(=O)[C@H]3[C@H]2[C@@]2(C)C(=NCC(=O)OC)OC(=O)N2C1=O | inactive
N#Cc1ccc(C23CC4(C2)[C@H](CN(Cc2ccc(C(F)(F)F)cc2)[C@@H]4c2ccccc2)C3c2ccc(Cl)nc2)cc1 (stereo not given in full) | inactive
COC(=O)[C@@H]1C[C@@]2(O)[C@@H](O)[C@@H](O)[C@@H](O)C[C@H]2N1Cc1ccc(Cl)cc1 | inactive
CCC1=C2CC[C@H]3C(=O)N(c4ccccc4)C(=O)[C@H]3[C@H]2[C@@]2(C)C(=O)N(Cc3ccccc3)C(=O)N2C1=O | inactive
N#Cc1ccc(C23CC4(C2)[C@H](CN(Cc2ccc(-c5ccccc5)cc2)[C@@H]4c2ccccc2)C3c2ccc(C(F)(F)F)cc2)cc1 (stereo not given in full) | inactive
O=[N+]([O-])c1ccccc1S(=O)(=O)NCC1CCC(CNCC2CCc3ccccc3C2)CC1 (stereo not given) | inactive
COC(=O)[C@@H]1C[C@@]2(O)[C@@H](O)[C@@H](O)[C@@H](O)C[C@H]2N1Cc1ccc(N2CCOCC2)cc1 | inactive
Nc1cccc(B(O)O)c1 | inactive
CN(C)/C=N/c1cc(=O)n(C)c(=O)n1CC1CC1 | inactive
COC(=O)[C@@H]1C[C@@]2(O)[C@H](O)[C@H](O)[C@H](O)C[C@H]2N1Cc1ccc(N2CCOCC2)cc1 | inactive
CC(=O)c1ccsc1B(O)O | inactive
COC(=O)[C@@H]1C[C@@]2(O)[C@@H](O)[C@@H](O)[C@@H](O)C[C@H]2N1Cc1ccc(-c2ccccc2)cc1 | inactive
O=C(O)c1ccc(NS(=O)(=O)c2ccsc2C(=O)O)cc1 | inactive
